# Measured values published in PubChem BioAssay AID449762 (Southern Research Specialized Biocontainment Screening …, 2010).
# Several values for one entry are separate records, joined by “and”; a condition that tells them apart may be missing. Equal entries are not always repeated. In all, about 330,000 compounds went through this assay and about 1,900 (0.58%) were called active. Another 4% or so got no clear call; they are omitted. Not all results are given here. Entries with a potency or affinity are not part of this list. Values without a mark were called inactive. Rule as the data show it: inconclusive = inhibition above about 70% without an active follow-up result; inactive = below that.
# Experiment: M. tuberculosis growth inhibition, HTS (AID 449762);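 also: bacterial growth assessed after seven days of incubation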
# Settings: M. tuberculosis H37Rv growth inhibition, 7H9 media; at 25 µM; stronger effect = higher value
row,Structure (SMILES),inhibition
1,COC(=O)c1cc(NC(=O)C(C)c2ccc(CC(C)C)cc2)ccc1O (stereo unspecified),20.8%
2,CC1CCCN(C(=O)COC(=O)c2cccc(NS(=O)(=O)c3ccccc3)c2)C1 (stereo unspecified),-11.8%
3,O=C(Cn1nnc(-c2ccccc2)n1)OCc1ccccc1,-6.9%
4,O=C(O)c1cccc(-c2nnn(Cc3ccccc3)n2)c1,-10.4%
5,CCCCc1nnc(NC(=O)C(=O)OCC)s1,-3.95%
6,Cc1ccsc1C(=O)Nc1cccc(-n2cnnn2)c1,-0.76%
7,CCN(CC)S(=O)(=O)c1ccc(/C=C/C(=O)OCC(=O)N(C)C)cc1,4.6%
8,CCN(CC)S(=O)(=O)c1ccc(/C=C/C(=O)OCC(=O)N(C(C)C)C(C)C)cc1,3.48%
9,COc1ccc(NC(=S)N(CCCN2CCCC(C)C2)Cc2cccs2)cc1 (stereo unspecified),6.16%
10,N#Cc1ccc(Cn2ccnc2C(=O)Nc2ccccc2)cc1,0.04%
11,CCN(CC)CCN1C(=O)C(=O)/C(=C(/O)c2ccc(S(=O)(=O)N3CCOCC3)cc2)C1c1ccc(C(C)C)cc1 (stereo unspecified),1.15%
12,CCNCc1nc2cc(OC)c(OC)cc2c(=O)[nH]1,2.16%
13,CCOC(=O)c1sc2nc(C)nc(SCC(=O)NC(C)CCc3ccccc3)c2c1C (stereo unspecified),-5.1%
14,CCOC(=O)c1sc2nc(C)nc(SC(C)C(=O)NC3CC3)c2c1C (stereo unspecified),44%
15,O=C(c1ccc(F)cc1)C(CCCCCC(CN1CCOCC1)C(=O)c1ccc(F)cc1)CN1CCOCC1 (stereo unspecified),2%
16,COc1ncnc2c1oc1ccccc12,6.25%
17,Nc1ccc(-c2nc3c(ccc4ccccc43)[nH]2)cc1,6.07%
18,c1cncc(-c2nc3c(ccc4ccccc43)[nH]2)c1,-6.09%
19,O=C(Nc1ccc(S(=O)(=O)Nc2ccnn2-c2ccccc2)cc1)C(F)(F)F,56.7%
20,CC(=O)NC(CC(=O)Nc1nc(-c2ccc(N(C)S(C)(=O)=O)cc2)cs1)c1ccccc1 (stereo unspecified),-3.7%
21,CCCCCNc1nc(-c2ccccc2)nc(-n2ccnc2)n1,-1.97%
22,CC(C)Nc1nc(-c2ccccc2)nc(-n2ccnc2)n1,12.9%
23,CCCOc1ccc(-c2nnn(CC(=O)c3ccc4c(c3)OCCO4)n2)cc1,-6.75%

row,Structure (SMILES),inhibition
1,C=CCN1CC[C@]23c4c5ccc(O)c4O[C@H]2C(=O)CC[C@@]3(O)[C@H]1C5,29.2% and -16.4%
2,C=CCN1CC[C@]23c4c5ccc(O)c4OC2C(=O)CC[C@@]3(O)C1C5 (stereo partly specified),-3.13%
3,O=C(Nc1ccc(OCC(F)(F)C(F)F)c(C(F)(F)F)c1)c1ccccc1,3.85%
4,COc1ccc(C(=O)Nc2ccc(OCC(F)(F)C(F)F)c(C(F)(F)F)c2)cc1OC,-1.87%
5,COc1ccc(S(=O)(=O)N2CCOCC2)cc1NC(=O)CC1CCCC1,-1.2%
6,O=C(NCc1ccc(F)cc1)Nc1cccc(Cl)c1,-4.36%
7,CC(C)C(=O)Nc1ccc2c(c1)C(=O)N(CCC(=O)O)C2=O,3.16%
8,O=C(NCc1ccc2c(c1)OCO2)C1CCCN1S(=O)(=O)c1ccc(Cl)cc1 (stereo unspecified),-0.02%
9,CC(=O)Nc1cccc(NC(=S)Nc2cccc(Cl)c2Cl)c1,0.32%
10,COc1cc(/C=C2\N=C(C)OC2=O)cc(OC)c1OC,6.29%
11,COc1cc(/C=C2\SC(c3ccc(C)cc3)=NC2=O)cc(OC)c1OC,-5.86%
12,Cc1cccc(/C=N\NC(=O)c2sccc2-n2cccc2)c1,0.5%
13,COC(=O)C1=C(c2cccc(C#N)c2)C[C@@H]2CC[C@H]1N2C(=O)NCCc1ccccc1,-2.69%
14,CNC(=S)NNC(=O)c1sccc1OCc1ccc(Cl)cc1Cl,-1.67%
15,NNC(=O)c1sccc1OCc1ccc(Cl)cc1Cl,39.9%
16,CC(C)CC(CO)N1CCN(C(=O)c2ccc(Cl)c(Cl)c2)CCC1=O (stereo unspecified),-0.29%
17,COc1ccc(NC(=O)c2nnn(CC(=O)Nc3ccccc3OC)c2N)c(OC)c1,-1.76%
18,Cn1cnnc1SCc1ccc(C(=O)N=Nc2c(O)n(C)c3ccccc23)cc1,-4.97%
19,O=C(N=Nc1c(O)n(Cc2ccccc2)c2ccccc12)c1ccc(O)cc1,8.8%
20,CCCCCCC1CCC(C(=O)Nn2c(C)nc3ccccc3c2=O)CC1 (stereo unspecified),12.2%
21,Cc1nc2ccccc2c(=O)n1NC(=O)C1CC1,4.78%
22,COc1ccc(NC(=O)C2CC(c3c(F)cccc3Cl)=NO2)cc1 (stereo unspecified),0.25%
23,COc1ccc(OCCOc2cccc(C=C3C(=O)NC(=O)NC3=O)c2)cc1,21.3%

row,Structure (SMILES),inhibition
1,O=C(COc1ccc(Cl)cc1)NCCNC(=O)c1cnccn1,5.05%
2,O=C(NCC(c1ccco1)N1CCc2ccccc21)C(=O)Nc1ccccc1F (stereo unspecified),8.05%
3,CCC(C(=O)O)n1nnc(-c2ccc(-c3ccc(OC)cc3)cc2)n1 (stereo unspecified),4.02%
4,CCCCOc1ccc(-c2nnn(CC(=O)Nc3ncc(CC(=O)OCC)s3)n2)cc1,4.47%
5,CC1Cc2ccccc2N1C(=O)CN1CCC(C(N)=O)CC1 (stereo unspecified),0.29%
6,Cc1ccc(CNC(=O)c2ccc3c(=O)[nH]c4c(C(=O)NCC5CCCO5)sc(=S)n4c3c2)cc1 (stereo unspecified),6.08%
7,O=C(NCc1ccccc1)c1ccc2c(=O)[nH]c3c(C(=O)NCC4CCCO4)sc(=S)n3c2c1 (stereo unspecified),9.46%
8,COC(=O)c1ccc(NC(=S)N2CCN(Cc3ccccc3Cl)CC2)cc1,3.97%
9,COc1ccc(OC)c(NC(=O)CSc2nc(N3CCOCC3)nc(N3CCOCC3)n2)c1,-13%
10,COc1ccc(Nc2ncc3c(n2)CC(c2ccc(C)cc2)CC3=O)cc1 (stereo unspecified),11%
11,COc1ccc(Nc2ncc3c(n2)CC(c2ccc(OC)cc2)CC3=O)cc1 (stereo unspecified),5.93%
12,CC(=O)c1c(COC(=O)c2cccc(C)c2)nc2ccccc2[n+]1[O-],-1.11%
13,CC(=O)c1c(N2CCCCC2)nc(=S)n(-c2ccccc2)c1C,-9.27%
14,CN1CCC(N(C)C(=O)c2ccc(Cl)c(S(=O)(=O)Nc3cc(Cl)ccc3Cl)c2)CC1,-3.22%
15,O=C(CCCN1C(=O)c2cccnc2C1=O)N1CC(=O)N(CCc2ccccc2)C(=O)C1,2.7%
16,CC1CCN(CCNC(=O)C2CCN(S(=O)(=O)c3cccc4nsnc34)CC2)CC1,-5.73%
17,CO/N=C(\Cn1ncc(N2CCOCC2)c(Br)c1=O)c1ccc(Cl)cc1,-12.1%
18,O=C(Cn1ncc(N2CCCC2)c(Cl)c1=O)c1ccc(Cl)cc1,-5.18%
19,O=C(NCCC(=O)N1CCC2(CC1)NCCc1[nH]cnc12)c1cccc(C(F)(F)F)c1,-1.8%
20,CS(=O)(=O)Nc1ccc(C2=NN(C(=O)c3ccco3)C(c3ccccc3)C2)cc1 (stereo unspecified),2.8%
21,C=CCSC1=N/C(=C/c2ccsc2)C(=O)N1c1ccccc1,-5.05%
22,Cc1cc(C)n(-c2ccc(C(=O)Nc3ccc4c(c3)OCO4)cc2)n1,12.7%
23,Cc1cc(C)n(-c2ccc(C(=O)NCc3ccc4c(c3)OCO4)cc2)n1,8.5%

row,Structure (SMILES),inhibition
1,COc1ccc(CCNC(=O)CCc2nc3sc4c(c3c(=O)[nH]2)CCCC4)cc1,-1.73%
2,CCCCC(CC)COC(=O)CCCCC(=O)OCC(CC)CCCC (stereo unspecified),12.3%
3,CCCCC(CC)CO (stereo unspecified),-4.02%
4,Cc1csc(NC(=O)c2cccs2)n1,-0.19%
5,Nc1cc(N2CCCCCC2)c2nonc2c1[N+](=O)[O-],-8.43%
6,Nc1ccc2nonc2c1[N+](=O)[O-],-0.05%
7,COc1cccc2sc(N(CCN(C)C)C(=O)/C=C/c3cccs3)nc12,8.94%
8,Cc1cccc2sc(N(CCN(C)C)C(=O)/C=C/c3cccs3)nc12,51.5%
9,CN(CC(=O)Nc1ccc(S(=O)(=O)N2CCCC2)cc1)Cc1ccc(Cl)cc1Cl,-3.94%
10,O=C(CCC(=O)N(CC(=O)NC1CCCC1)Cc1ccc(F)cc1)Nc1nccs1,7.88%
11,O=C(NC1CC1)c1cccc(S(=O)(=O)Nc2ccccc2F)c1,-4.2%
12,CCN(CC)c1ccc2cc(-c3nc4ccccc4[nH]3)c(=O)oc2c1,4.76%
13,CCN(CC)c1ccc(/C=N/Nc2nc3ccccc3[nH]2)c(O)c1,19.6%
14,O=c1c2oc3ccccc3c2[nH]c(=S)n1-c1ccc(F)cc1,0.38%
15,Cc1ccc(C2Oc3ccccc3C3=C2C(c2cccs2)n2ncnc2N3)cc1 (stereo unspecified),55.2%
16,Fc1ccc(C2C3=C(Nc4ncnn42)c2ccccc2OC3c2ccncc2)cc1 (stereo unspecified),-5.07%
17,C/C=C\C=C\C(=O)N1CC2(CC(c3cccc(NC(=O)COc4ccc(Cl)cc4)c3)=NO2)C[C@H]1C(N)=O (stereo partly specified),23.8%
18,COc1cccc(C(=O)C2CCCN(Cc3ccccn3)C2)c1 (stereo unspecified),33.9%
19,COc1c(C)cc(C(=O)C2CCCN(Cc3ccc(Oc4ncccn4)cc3)C2)cc1C (stereo unspecified),7.33%
20,COc1ccc(N2CCN(CCNC(=O)c3ccc(NC(=O)C4CCCO4)cc3)CC2)cc1 (stereo unspecified),-2.8%
21,CC1CCN(C2=NC(=O)/C(=C/c3cn[nH]c3-c3ccccc3)S2)CC1,12.8%
22,O=C1N=C(N2CCCC2)S/C1=C\c1cn[nH]c1-c1ccccc1,-6.16%
